This is part of a sample that, as a whole, favours compounds with a hit. Of some 83,000 tested, about 20% had one in any assay.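 How to read the values: 0–100, growth inhibition (40 = 60% inhibited); 0, no net growth; -100 to 0, cell death (-40 = 40% of starting cells died; -100 = all dead).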 Activity calls are given as the source filed them. The calls were made as follows: active = growth percent below 10; inactive = the rest.
Key:
Test in all cases: NCI-60 one-dose screen, 48 h (100 = growth as untreated, 0 = no growth, -100 = all killed)
Settings in all cases: 10 µM unless noted
[1] = system: HT29 colon
[2] = system: SNB-75 CNS
[3] = system: SNB-19 CNS
[4] = system: PC-3 prostate
[5] = system: SK-MEL-5 melanoma
[6] = system: UACC-62 melanoma
[7] = system: LOX IMVI melanoma
[8] = system: SK-MEL-28 melanoma
[9] = system: U251 CNS

Measured: growth

O=C(/C=C/c1cccc([N+](=O)[O-])c1)c1ccc(O)c(CN2CCN(c3cc4c(cc3F)c(=O)c(C(=O)O)cn4C3CC3)CC2)c1
inactive: [2] 31.1% | [3] 47.2% | [4] 18.4% | [5] 46.1% | [6] 53% | [8] 46.4%
active: [1] -23.6% | [7] -93.5%

COc1ccc2c(c1)CC/C(=C\c1cncc(Br)c1)C2=O
inactive: [1] 79.7% | [2] 120% | [3] 90.7% | [9] 85.9% | [4] 92.7% | [7] 88.3%

CC(=O)c1cc2c(N)c(C(=O)Nc3cccc(F)c3C)sc2nc1C
inactive: [1] 81.6% | [2] 68.1% | [3] 83.1% | [9] 93.3% | [4] 81.4% | [6] 52.1% | [7] 96.9% | [8] 97.4%

CN1CCN(CCCOc2cccc3nc(Nc4ccc(Cl)c(F)c4)ccc23)CC1
inactive: [2] 48.2% | [3] 42.3% | [9] 26.1% | [4] 39% | [8] 18.1%
active: [1] -59.7% | [6] -55.5% | [7] -96.1%

O=Nc1c(O)c(Cl)cc2ccccc12
inactive: [1] 83.1% | [2] 62% | [3] 88.9% | [9] 65.6% | [4] 66.7% | [6] 77.5% | [7] 72.4% | [8] 92.1%

Cc1ccc2oc(=O)cc(C3c4ccc([nH]4)C(c4cc(=O)oc5ccc(C)cc45)c4ccc([nH]4)C(c4cc(=O)oc5ccc(C)cc45)c4ccc([nH]4)C(c4cc(=O)oc5ccc(C)cc45)c4ccc3[nH]4)c2c1 (centres undefined)
active: [1] -75.7% | [2] -42% | [3] -29.6% | [9] -80.7% | [4] -27.2% | [6] -57% | [7] -70.6% | [8] -53.2%

CCCCC[C@H]1C/C=C2/C(=O)C=C[C@@H]2C/C=C\CCCC(=O)O1
active: [1] -69.1% | [2] -33.6% | [3] 1.16% | [9] -78.2% | [4] -38.4% | [7] -79.1%

CCOC(=O)C(C)(C#N)C1C=CCCC1 (centres undefined)
inactive: [1] 94.7% | [2] 78.3% | [3] 87.9% | [9] 106% | [4] 94.2% | [6] 97.7% | [7] 96.1% | [8] 96.2%

COC(=O)c1cccc(NC(=O)c2ccc(-c3cccc(N)c3)o2)c1
inactive: [1] 107% | [2] 93.2% | [3] 95.5% | [9] 104% | [5] 81.8% | [6] 91.4% | [7] 99.6% | [8] 102%

CCc1c(Nc2ccccc2C)nc(N)[nH]c1=O
inactive: [1] 110% | [2] 92.9% | [3] 110% | [9] 120% | [5] 107% | [6] 110% | [7] 107% | [8] 112%

Cn1c(O)c(N=NC(=O)c2cc(-c3ccccc3)on2)c2ccccc21
inactive: [1] 105% | [2] 58.5% | [3] 98.2% | [4] 103% | [5] 99.3% | [6] 98.9% | [7] 92.2% | [8] 107%

Source: PubChem BioAssay (NCI)
